Experimental data as given in PubChem BioAssay (NCATS).
Values joined by “and” are separate entries in the source; they are usually repeats but may differ in a detail not shown here. Equal entries are not always repeated. Inconclusive results are not listed. Unmarked numbers belong to inactive results. Active and inactive are the calls of the source. Calls come from the whole dose curve; as a rule, active = well fitted cell-killing curve with a large enough effect; inconclusive = small, poorly fitted or top-dose-only effect, or effect the other way; inactive = no such curve, though single readings can be large or run the other way.

Assay: Viability qHTS for spleen associated tyrosine kinase inhibitor (SYKi) naive MV4-11 cells (AID 1963823); note: nearly all actives have a fitted effect of over 40% in size
Settings: MV4-11 AML viability, CellTiter-Glo luminescence, 72 h; series mostly up to 45 µM; viability (% of control): at the top concentration
Procedure, shortened: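 Cells: MV4-11, SYK inhibitor naive, 500 per well. Treatment: library compounds, 72 hr, 37 C, 5% CO2. Read-out: CellTiter-Glo luminescence after 10 min RT.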
Potency is the fitted concentration of half-maximal effect.

Compound | viability (% of control) | Potency
C[C@@H]1O[C@@H](O[C@H]2[C@H](OC(=O)[C@]34CCC(C)(C)C[C@H]3C3=CCC5[C@@]6(C)C[C@@H](O)[C@@H](O)[C@@](C)(CO)C6[C@H](O)C[C@@]5(C)[C@]3(C)CC4)OC[C@H](O)[C@@H]2O)[C@H](O)[C@H](O)[C@H]1O[C@@H]1OC[C@@H](O)[C@H](O[C@H]2O[C@H](C)[C@@H](O)[C@H](O)[C@@H]2O)[C@H]1O (some centres not stated) | 80.2% [at 9.25 µM] | 
CC(C)(O)C1=CCC23COC(C2)C(O)(C(=O)O)CCC13 (configuration not stated) | 95.7% | 
C=C1CC2C3(C)C=CC(=O)OC(C)(C)C3CC(OC(C)=O)C2(C)C2C(=O)OC(C)C(=O)C12C (configuration not stated) | 81.4% [at 17.3 µM] | 
Cc1c(-c2ccc(O)cc2)n(Cc2ccc(OCCN3CCCCCC3)cc2)c2ccc(O)cc12 |  | 18.8 µM (active) and 8.33 µM (active)
CC1CCC2(C(=O)OC3OC(CO)C(O)C(O)C3O)CCC3(C(=O)O)C(=CCC4C5(C)CCC(OC6OC(C)C(O)C(O)C6O)C(C)(C)C5CCC43C)C2C1C (configuration not stated) | 73.7% [at 17.3 µM] | 
C=C1C(=O)OC2CC(C)C(CCC(C)=O)=CCC12 (configuration not stated) |  | 8.2 µM (active)
C=C1CC[C@H]2[C@@](C)(CCC(O)[C@@]2(C)CO)[C@@H]1/C=C/C(=C\C(=O)O)C(=O)O (some centres not stated) | 80.7% | 

Assay: Viability qHTS for spleen associated tyrosine kinase inhibitor (SYKi) drug resistant MV4-11 cells (AID 1963824); note: nearly all actives have a fitted effect of over 35% in size
Settings: SYKi-resistant MV4-11 viability, CellTiter-Glo, 72 h; series mostly up to 45 µM; viability, % of control: at the top concentration
Procedure, shortened: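 CellTiter-Glo luminescence, read 10 min after reagent addition, reports viability after a 72 hr compound exposure. Cells are an MV4-11 line made resistant to SYK inhibition, seeded at 500 per well onto compound-containing plates.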

Compound | Potency | viability, % of control
CC(=O)CC(=O)Nc1ccc(Cl)c(C(F)(F)F)c1 | 14.6 µM (active) | 
CC(=O)OCC1=C[C@@H]2OC(=O)C3=CO[C@@H](O[C@@H]4O[C@H](CO)[C@@H](O)[C@H](O)[C@H]4O)[C@H]1[C@@H]32 |  | 74.7% [at 17.3 µM]
C=C1CC23CC1CCC2C12OC(=O)C(C)(C(O)C(O)C1O)C2C3C(=O)O (configuration not stated) |  | 80.7%
N#CCc1ccc(O)cc1O[C@@H]1O[C@H](CO)[C@@H](O)[C@H](O)[C@H]1O |  | 109%
O=C(O)c1ccnc(-c2cc(C(=O)NCCc3ccccc3)ccn2)c1 |  | 74.1%
C=C1C(=O)OC2/C=C(\CO)CC/C=C(\C=O)C(OC)C(OC(=O)C(C)CC)C12 (configuration not stated) | 2.52 µM (active) | 
CC(C)COc1ccc(CNC(=O)N(Cc2ccc(F)cc2)C2CCN(C)CC2)cc1 | 13 µM (active) | 
CC1=C(c2ccc(O)cc2)[C@H](c2ccc(OCCN3CCCCC3)cc2)Oc2cc(O)ccc21 | 8.33 µM (active) | 
O=C(c1ccccc1)c1c(O)cc(O)cc1O[C@@H]1O[C@H](CO)[C@@H](O)[C@H](O)[C@H]1O |  | 90.3%
C/C=C1/CC2C(=O)Nc3cc(O)c(OC)cc3C(=O)N2C1 (configuration not stated) | 14.3 µM (active) | 
CC(C)c1cc2c(c(O)c1O)[C@@]13CCCC(C)(C)C1[C@@H](O)[C@@H]2OC3=O (some centres not stated) | 10.1 µM (active) | 
COC(=O)C[C@@H]1C(C(=O)O)=CO[C@@H](O[C@@H]2O[C@H](CO)[C@@H](O)[C@H](O)[C@H]2O)/C1=C\COC(=O)/C=C/c1ccc(O)c(OC)c1 |  | 91.8% [at 17.3 µM]
CC1=CC(=O)CC(C)(C)C1CO[C@@H]1O[C@H](CO)[C@@H](O)[C@H](O)[C@H]1O (some centres not stated) |  | 104%
CC1=CC(=O)CC(C)(C)C1/C=C/C(C)OC1OC(COC2OCC(O)C(O)C2O)C(O)C(O)C1O (configuration not stated) |  | 65.7% [at 17.3 µM]
COc1ccc(C2=NC(c3ccc(Cl)cc3)C(c3ccc(Cl)cc3)N2C(=O)N2CCNC(=O)C2)c(OC(C)C)c1 (configuration not stated) | 18.4 µM (active) | 
C/C=C/C=C/C=C/C(=O)O[C@@H]1[C@@H](OC)C2=C(C(=O)N(C(C)C(=O)O)C2)[C@@]2(C)CCCC(C)(C)[C@H]12 (some centres not stated) |  | 70.3% [at 17.3 µM]
N[C@@]1(C(=O)O)CC[C@H]2[C@H](C(=O)O)[C@H]21 |  | 108%
COC(=N)c1nc2ccc3ncnc(Nc4ccc(F)cc4Br)c3c2s1 | 0.82 µM (active) | 
CCC(C)C1NC(=O)C(Cc2ccccc2)NC(=O)C(CCCCCC(=O)C(O)CO)NC(=O)C2CCCCN2C1=O (configuration not stated) | 1.93 µM (active) | 
C[C@@H]1C[C@@H]2O[C@H]2/C=C\C=C\C(=O)Cc2c(Cl)c(O)cc(O)c2C(=O)O1 | 0.064 µM (active) | 

Compound | Potency | viability, % of control
CCOC(=O)OCC/C(SC(=O)OCC)=C(\C)N(C=O)Cc1cnc(C)nc1N |  | 61.3%
CC1(C)CC[C@]2(C(=O)O[C@@H]3O[C@H](CO)[C@@H](O)[C@H](O)[C@H]3O)CC[C@]3(C)C(=CCC4[C@@]5(C)C[C@@H](O)[C@H](O)[C@](C)(C=O)C5CC[C@]43C)[C@@H]2[C@@H]1O (some centres not stated) |  | 98.3% [at 17.3 µM]
COc1ccc(CCO[C@@H]2O[C@H](CO[C@@H]3OC[C@H](O)[C@H](O)[C@H]3O)[C@@H](O)[C@H](O)[C@H]2O)cc1 |  | 95% [at 17.3 µM]
COc1cc(O[C@@H]2O[C@H](CO[C@H]3OC[C@](O)(CO)[C@H]3O)[C@@H](O)[C@H](O)[C@H]2O)cc(OC)c1O |  | 92.1% [at 17.3 µM]
COc1cc2nc(C3CC3)nc(N3CCN(c4ccccc4OC)CC3)c2cc1OC | 14.6 µM (active) | 
CC1=C(C(=O)O[C@@H]2O[C@H](COC3OCC(O)C(O)C3O)[C@@H](O)[C@H](O)[C@H]2O)C(C)(C)CCC1 (some centres not stated) |  | 61.9% [at 17.3 µM]
C[C@]1(O)CC[C@@H]2C(C(=O)O)=CO[C@@H](O[C@@H]3O[C@H](CO)[C@@H](O)[C@H](O)[C@H]3O)[C@@H]21 |  | 96.6%
C=C1OC2CC(C(=O)O)C=CC2NC1=O (configuration not stated) | 2.91 µM (active) | 
Cc1ccc(NS(=O)(=O)c2cc3c(cc2N[C@@H](C)CO)NC(=O)CC3)cc1C | 20.6 µM (active) | 
COc1cc2c(cc1NS(=O)(=O)c1ccc(Br)cc1C)n(C)c(=O)n2C | 2.31 µM (active) | 
CN(C)c1ccc(Nc2c3ccc(NC(=O)CCN4CCCC4)cc3nc3cc(NC(=O)CCN4CCCC4)ccc23)cc1 | 4.11 µM (active) | 
Cn1cc(-c2cnc3ccc4ccc(CS(=O)(=O)NCc5ccccn5)cc4c(=O)c3c2)cn1 | 11.6 µM (active) | 
CC(C)(C)c1ccc(S(=O)(=O)Nc2ccc(-n3ccnc3)cc2)cc1 | 10.3 µM (active) | 
C[C@@H]1O[C@@H](O[C@H]2[C@H](OC(=O)[C@]34CCC(C)(C)C[C@H]3C3=CCC5[C@@]6(C)C[C@@H](O)[C@@H](O)[C@@](C)(CO)C6[C@H](O)C[C@@]5(C)[C@]3(C)CC4)OC[C@H](O)[C@@H]2O)[C@H](O)[C@H](O)[C@H]1O[C@@H]1OC[C@@H](O)[C@H](O[C@H]2O[C@H](C)[C@@H](O)[C@H](O)[C@@H]2O)[C@H]1O (some centres not stated) |  | 77.9% [at 9.25 µM]
CC(C)(O)C1=CCC23COC(C2)C(O)(C(=O)O)CCC13 (configuration not stated) |  | 114%
C=C1CC2C3(C)C=CC(=O)OC(C)(C)C3CC(OC(C)=O)C2(C)C2C(=O)OC(C)C(=O)C12C (configuration not stated) |  | 75.7% [at 17.3 µM]
Cc1c(-c2ccc(O)cc2)n(Cc2ccc(OCCN3CCCCCC3)cc2)c2ccc(O)cc12 | 23.7 µM (active) and 9.34 µM (active) | 
CC1CCC2(C(=O)OC3OC(CO)C(O)C(O)C3O)CCC3(C(=O)O)C(=CCC4C5(C)CCC(OC6OC(C)C(O)C(O)C6O)C(C)(C)C5CCC43C)C2C1C (configuration not stated) |  | 74.5% [at 17.3 µM]
C=C1C(=O)OC2CC(C)C(CCC(C)=O)=CCC12 (configuration not stated) | 5.17 µM (active) | 
C=C1CC[C@H]2[C@@](C)(CCC(O)[C@@]2(C)CO)[C@@H]1/C=C/C(=C\C(=O)O)C(=O)O (some centres not stated) |  | 106%
